Test results taken from PubChem BioAssay.
Several values for one entry are separate records, joined by “and”; a condition that tells them apart may be missing. Equal values may be shown once. Results filed as inconclusive are left out. Activity calls are given as the source filed them. Unless noted, no rule for the calls is given here.

Key:
[1] = biological target: GTPase HRas (Homo sapiens) (UniProt P01112); assay: inhibitors of GTP binding to wildtype Ras, dose response, biochemical, multiplex bead flow cytometry (AID 1335;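 active = fitted half-maximal concentration within 10 nM to 100 µM, steepness 0.5 to 2, significant signal drop, low assay interference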); details: bead-based flow cytometry, Bodipy-GTP binding to GST-Ras; at 100 µM (top of the series)
[2] = yeast TOR pathway RPL19A-GFP modulators, primary screen, cell-based, S. cerevisiae, multiplex flow cytometry (AID 1862; in the data active = percent of DMSO control GFP below about 86%;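 also: lower values mimic rapamycin by blocking the RPL19A rise seen in DMSO cells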); details: S. cerevisiae RPL19A-GFP strain, flow cytometry fluorescence, 3 h; at 10 µM; stronger effect = lower value
[3] = modulators of MEP2-GFP levels in yeast, primary screen, S. cerevisiae, multiplex flow cytometry (AID 1867;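 active = GFP response, as percent of the DMSO control, above the screen-wide mean plus 3 SD, about 139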;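 also: median GFP channel fluorescence of barcode-gated MEP2-GFP cells measured by flow cytometry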); details: S. cerevisiae MEP2-GFP strain, 3 h, at 10 µM, stronger effect = higher value
[4] = modulators of CIT2-GFP expression in yeast, primary screen, S. cerevisiae, GFP fusion, multiplex flow cytometry (AID 1870;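 active = percent response above a set limit, the screen-wide mean plus 3 SD, cut at about 130% in these data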;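 also: barcoded CIT2-GFP strain pooled with four other GFP strains with rapamycin as positive control; median GFP fluorescence per well over plate mean of DMSO wells so 100% = DMSO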); details: 3 h, at 10 µM, stronger effect = higher value
[5] = modulators of LAP4-GFP expression in yeast, primary screen, S. cerevisiae, multiplex flow cytometry (AID 1873;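 active = GFP signal, as percent of the solvent control, above the screen mean plus 3 SD, about 149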); details: 3 h, at 10 µM, stronger effect = higher value
[6] = modulators of AGP1-GFP expression in yeast TOR pathway, primary screen, cell-based, multiplex flow cytometry, S. cerevisiae (AID 1887;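 active = GFP signal above the screen-wide mean plus 3 SD, that is over about 124.5% of the solvent control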;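 also: AGP1-GFP fusion strain of S. cerevisiae within a five-strain barcoded multiplex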); details: 3 h, at 10 µM, stronger effect = higher value
[7] = inhibitors of CD8+ T cell-vesicle binding, pilot screen, LFA-1/ICAM-1 modulator project, MLPCN validation set, flow cytometry (AID 2523;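 active = response below a set limit, under 55% cells CD8-positive and vesicle-bound, and CD8 cells' 90th-percentile brightness under 279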;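 as to vesicle binding response: mean PE anti-B7-1 fluorescence of CD8+ cells relative to row control; 100% = QL9-loaded vesicles with DMSO vehicle in the same plate row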); details: 2C mouse CD8+ T cells, at 7 µM, stronger effect = lower value; double positive events: measured here: CD8+/vesicle+ event percentage
[8] = biological target: Integrin beta-1 (Homo sapiens) + Integrin alpha-4 (Homo sapiens) (UniProt P13612+P05556); assay: inhibition of HUTS-21 binding to VLA-4, pilot screen, VLA-4 allosteric modulator project, U937 cells, HUTS-21 mAb, flow cytometry, validation set (AID 2674;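 active = inhibition above 50%, about 3 SD of the validation set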;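 also: antibody binding induced by the VLA-4 ligand LDV present at three times its Kd; 0% = LDV ligand with antibody and no compound and 100% = antibody without LDV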); details: HUTS-21 LIBS mAb binding, at 6.7 µM, stronger effect = higher value
[9] = superoxide lowering in aged yeast cells, pilot screen, validation compound set (AID 2706;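 active = superoxide response below 65% of plate, a cut near 3 SD across the whole screen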;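 also: yeast exposed to compound for one week at 30 degrees C before staining; 100% = mean of all compound wells on the same plate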); details: S. cerevisiae aging, superoxide DHE fluorescence; at 10 µM; stronger effect = lower value
[10] = biological target: Beta-adrenergic receptor kinase 1 (Homo sapiens) (UniProt P25098); assay: GRK2 binders displacing RNA aptamer, biochemical, validation, human GRK2, bead flow cytometry (AID 488806;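 active = aptamer binding inhibition above 30%, about 3 SD of noise from non-fluorescent compounds; inactive = inhibition at or below 30%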); details: bead-bound GRK2, FAM-aptamer displacement, at 10 µM, stronger effect = higher value
[11] = biological target: Beta-2 adrenergic receptor (Homo sapiens) (UniProt P07550); assay: beta2AR agonists driving receptor internalization, pilot screen, cell-based, FAP fluorogen, flow cytometry, validation set (AID 504459;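 active = percent response above 42, roughly 3 SD of non-fluorescent test compounds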;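 also: agonist-driven loss of surface beta2AR via internalization measured by FAP dye flow cytometry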); details: Am2.2-beta2AR cells, FAP surface receptor flow cytometry; at 10 µM; stronger effect = higher value
[12] = biological target: AP-2 complex subunit beta (Homo sapiens) (UniProt P63010); assay: inhibitors of arrestin peptide binding to AP2, pilot screen, biochemical, validation set, GST-AP2 beads, flow cytometry (AID 504541;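 active = inhibition above 54%, about 3 SD of non-fluorescent compounds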;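 also: AP2 carries R879A mutation and is captured from E. coli lysate; bead-bound FITC arrestin peptide fluorescence measuring arrestin peptide binding to AP2; 0% = DMSO wells and 100% = excess unlabeled arrestin peptide control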); details: FITC arrestin peptide, at 10 µM, stronger effect = higher value
[13] = yeast V-ATPase proton transport modulators, S. cerevisiae, pHLuorin, HTS validation (AID 504600; in the data active = response above about 15%;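 also: plate controls were DMSO for no effect and reference compound for full effect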); details: S. cerevisiae pHLuorin cytosolic pH, at 10 µM, stronger effect = higher value
[14] = tested on: anti-desmoglein-3 scFv antibody binding to human DSG3; assay: inhibitors of anti-DSG3 scFv binding to DSG3, pilot screen, biochemical, validation compound set, bead-based, flow cytometry (AID 588368;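 active = binding below the plate cutoff, the plate median minus 3 SD, with a reading above zero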;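 also: signal is the median channel fluorescence of bead-bound GFP antibody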); details: Protein G beads, DSG3-Fc, scFv-GFP binding, at 10 µM, stronger effect = lower value
[15] = tested on: Botulinum neurotoxin type F light chain protease (Clostridium botulinum); assay: Botulinum neurotoxin type F light chain protease inhibition, multiplex microsphere flow cytometry, validation set (AID 588459); details: multiplex microsphere protease substrate cleavage assay, at 10 µM, stronger effect = higher value
[16] = biological target: Botulinum neurotoxin type A (Clostridium botulinum) (UniProt P0DPI0); assay: BoNT/A light chain protease inhibitors, biochemical, multiplex microsphere flow cytometry, validation set (AID 588460); details: at 10 µM, stronger effect = higher value
[17] = biological target: Lethal factor (Bacillus anthracis) (UniProt P15917); assay: Lethal factor protease inhibitors, Bacillus anthracis, multiplex microsphere cleavage assay, validation set (AID 588461); details: flow cytometry, at 10 µM, stronger effect = higher value
[18] = inhibitors of fungal efflux pumps CDR1, CDR2, MDR1, pilot screen, validation compound set, multiplex, phenotypic (AID 588506;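 active = efflux inhibition above 0.42, the validation set average plus 4 SD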;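 also: Nile Red retained in cells so higher fluorescence means more efflux inhibition; 0 = negative control wells and 1 = enniatin B 25 µM full block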); details: S. cerevisiae pump-expressing triplex, Nile Red efflux flow cytometry; at 10 µM; stronger effect = higher value
[19] = biological target: ATP-binding cassette sub-family B member 6 (Homo sapiens) (UniProt Q9NP58); assay: ABCB6 transporter inhibitors, pilot screen, K562-ABCB6 cells, flow cytometry, validation set (AID 588550;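 active = inhibition above the screen-wide mean plus 3 SD, about 51%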;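 also: 0% = DMSO wells and 100% = benzethonium chloride 70 µM positive control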); details: K562-ABCB6 porphyrin accumulation, 1 h, at 10 µM, stronger effect = higher value
[20] = promoters of myeloid differentiation in arrested cells, primary screen, cell-based, GFP/MAC1 double positive, flow cytometry, validation set (AID 588685;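 active = differentiation response of at least 50%, scaled between solvent and reference control, from cells with both markers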;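 also: compound exposure lasts four days before antibody staining and flow analysis; 0% = DMSO wells and 100% = 5 µM fulvestrant positive control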); details: ER-HoxA9 marrow cells, stronger effect = higher value

CC1(C)CC(n2[nH]c(=O)c3c2NC(=O)CSC3c2ccccc2)CCO1 (stereo unspecified)
86.2%: GTP binding, percent of control [1]

COc1ccc(-c2cc(=NCCCCCC(=O)O)c3cc(C)ccc3o2)cc1
66.2%: GTP binding, percent of control [1]

Cc1nc2c(=O)n(C)c(=O)nc-2n(C)n1
98.5%: GTP binding, percent of control [1]

CC[C@@H]1C(=O)OC[C@@H]1Cc1cncn1C
inactive: percent of DMSO control GFP [2] 89.8% | percent response of DMSO control [4] 112% | GFP response vs DMSO [5] 88% | GFP response, % of DMSO [6] 86.3% | vesicle binding response [7] 171% and 339% | inhibition [8] 13.2% and 5.49% | superoxide response (% of plate) [9] 82.6% and 106% | aptamer binding inhibition [10] 7% and 4% | response [11] 1.92% and 3.7% | inhibition [12] 14.2% and -5.27% | response [13] -2.39% and 0.38% | binding (% of control) [14] 104% and 95.6% | inhibition [15] -1.2% and -3.1% | inhibition [16] -0.7% and 0.7% | inhibition [17] -1.2% and 7% | efflux inhibition (fraction of control) [18] 0.16 and 0.05 | inhibition [19] 3% and 12% | differentiation response [20] 14.7% and 20.5%
65.5% and 68.4%: double positive events [7]
active: GFP response vs DMSO [3] 144%

C[C@H](O)[C@H]1CC[C@H]2[C@@H]3CCC4=CC(=O)CC[C@]4(C)[C@H]3CC[C@]12C
61%: double positive events [7]
inactive: percent of DMSO control GFP [2] 98.9% | GFP response vs DMSO [3] 103% | percent response of DMSO control [4] 91.3% | GFP response vs DMSO [5] 126% | GFP response, % of DMSO [6] 89.6% | vesicle binding response [7] 104% | inhibition [8] 11% | superoxide response (% of plate) [9] 106% | aptamer binding inhibition [10] 0% | response [11] -3.16% | inhibition [12] -3.68% | response [13] -6.77% | binding (% of control) [14] 102% | inhibition [15] -0.6% | inhibition [16] 0.2% | inhibition [17] 2.8% | efflux inhibition (fraction of control) [18] -0.17 | inhibition [19] 9% | differentiation response [20] -4.57%

Cc1sc(-n2c(C)cc(C=C3C(=O)NC(=O)NC3=O)c2C)c(C#N)c1C
68.9%: GTP binding, percent of control [1]

O=C(O)c1cn(Cc2ccccc2F)c2ccccc12
106%: GTP binding, percent of control [1]

C#C[C@]1(O)CC[C@H]2[C@@H]3CCC4=CC(=O)CC[C@]4(C)[C@H]3CC[C@@]21C
inactive: percent of DMSO control GFP [2] 88.7% | percent response of DMSO control [4] 106% | GFP response vs DMSO [5] 80.9% | GFP response, % of DMSO [6] 87.7% | vesicle binding response [7] 255% | inhibition [8] 3.55% | superoxide response (% of plate) [9] 97.8% | aptamer binding inhibition [10] 1% | response [11] -8% | inhibition [12] 14.2% | response [13] -3.36% | binding (% of control) [14] 102% | inhibition [15] 2.5% | inhibition [16] -0.5% | inhibition [17] -1.2% | efflux inhibition (fraction of control) [18] 0.3 | inhibition [19] 9% | differentiation response [20] -0.82%
active: GFP response vs DMSO [3] 140%
64.1%: double positive events [7]

O=C(O)c1cn(Cc2ccc(Br)cc2)c2ccccc12
104%: GTP binding, percent of control [1]

O=c1[nH]c(=S)[nH]c(O)c1N=Nc1ccc(S(=O)(=O)N2CCc3ccccc32)cc1
95.9%: GTP binding, percent of control [1]

O=C(O)c1cn(Cc2ccc(F)cc2)c2ccccc12
112%: GTP binding, percent of control [1]

O=C1CN=C(c2ccccc2)c2cc(Br)ccc2N1Cc1cc(=O)n2ccccc2n1
64.5%: GTP binding, percent of control [1]

CCOc1ccc(C2SCC(=O)Nc3c2c(C)nn3C2CCOC(C)(C)C2)cc1 (stereo unspecified)
150%: GTP binding, percent of control [1]

CC12CN3CC(C)(CN(C1)C31CCOCC1)C2=O
active: GFP response vs DMSO [3] 145%
inactive: percent of DMSO control GFP [2] 92.6% | percent response of DMSO control [4] 101% | GFP response vs DMSO [5] 90.2% | GFP response, % of DMSO [6] 94.5% | vesicle binding response [7] 166% | inhibition [8] 5.49% | superoxide response (% of plate) [9] 90% | aptamer binding inhibition [10] 2% | response [11] 3.7% | inhibition [12] 40.7% | response [13] -6.81% | binding (% of control) [14] 100% | inhibition [15] 1.2% | inhibition [16] 0.1% | inhibition [17] -2.4% | efflux inhibition (fraction of control) [18] -0.09 | inhibition [19] 13% | differentiation response [20] -2.46%
65.1%: double positive events [7]

Cc1cc(C)cc(N2C(=O)NC(=O)/C(=C\C=C\c3ccco3)C2=O)c1
83.8%: GTP binding, percent of control [1]

CCOCCCn1c(N)c(C(=O)Nc2sc3c(c2C(=O)OC)CCCC3)c2nc3ccccc3nc21
122%: GTP binding, percent of control [1]

O=C1C(=O)c2ccccc2-c2ccccc21
active: percent of DMSO control GFP [2] 73.2% | aptamer binding inhibition [10] 67% | response [11] 112% | efflux inhibition (fraction of control) [18] 2.06 | differentiation response [20] 100%
61.3%: double positive events [7]
inactive: GFP response vs DMSO [3] 126% | percent response of DMSO control [4] 92.9% | GFP response vs DMSO [5] 60.6% | GFP response, % of DMSO [6] 36.3% | vesicle binding response [7] 176% | inhibition [8] -0.43% | superoxide response (% of plate) [9] 83% | response [13] 0.26% | binding (% of control) [14] 98.9% | inhibition [15] 5.3% | inhibition [16] 0.6% | inhibition [17] -4.7% | inhibition [19] -64%

O=C1CN=C(c2ccccc2F)c2cc(Cl)ccc2N1
active: GFP response vs DMSO [3] 147%
inactive: percent of DMSO control GFP [2] 90.9% | percent response of DMSO control [4] 95.2% | GFP response vs DMSO [5] 78.7% | GFP response, % of DMSO [6] 88% | vesicle binding response [7] 272% | inhibition [8] 1.61% | superoxide response (% of plate) [9] 98.6% | aptamer binding inhibition [10] -3% | response [11] -21.4% | inhibition [12] 43.2% | response [13] -7.23% | binding (% of control) [14] 94.8% | inhibition [15] 3.7% | inhibition [16] 0.4% | inhibition [17] 1.5% | efflux inhibition (fraction of control) [18] 0.27 | inhibition [19] 14% | differentiation response [20] 11.5%
67.2%: double positive events [7]
